# Test results from PubChem BioAssay (NCI).
# This is part of a sample that, as a whole, favours compounds with a hit. Of some 83,000 tested, about 20% had one in any assay.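 Treatment: one concentration, 48 hours, 96-well format. Scoring: percent growth, with anything below 10 considered active.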 Unmarked numbers belong to inactive results. Calls of active or inactive are those of the source.
# Columns and labels:
# Assay in all cases: NCI-60 one-dose screen, 48 h (100 = growth as untreated, 0 = no growth, -100 = all killed)
# Conditions in all cases: 10 µM unless noted
# NCI-H23 lung = system: NCI-H23 lung
# NCI-H226 lung = system: NCI-H226 lung
# NCI-H322M lung = system: NCI-H322M lung
# HOP-62 NSCLC = system: HOP-62 NSCLC
# NCI-H460 lung = system: NCI-H460 lung
# HOP-92 NSCLC = system: HOP-92 NSCLC
# NCI-H522 lung = system: NCI-H522 lung
# A549/ATCC NSCLC = system: A549/ATCC NSCLC
# 786-0 renal = system: 786-0 renal
# COLO 205 colon = system: COLO 205 colon
# DU-145 prostate = system: DU-145 prostate
# K-562 leukemia = system: K-562 leukemia
# MALME-3M melanoma = system: MALME-3M melanoma
# MDA-MB-231 breast = system: MDA-MB-231 breast
# RXF 393 renal = system: RXF 393 renal
# SF-268 CNS = system: SF-268 CNS
# SF-295 CNS = system: SF-295 CNS
# UACC-257 melanoma = system: UACC-257 melanoma
# M14 melanoma = system: M14 melanoma
SMILES,growth (NCI-H23 lung),growth (NCI-H226 lung),growth (NCI-H322M lung),growth (HOP-62 NSCLC),growth (NCI-H460 lung),growth (HOP-92 NSCLC),growth (NCI-H522 lung),growth (A549/ATCC NSCLC),growth (786-0 renal),growth (COLO 205 colon),growth (DU-145 prostate),growth (K-562 leukemia),growth (MALME-3M melanoma),growth (MDA-MB-231 breast),growth (RXF 393 renal),growth (SF-268 CNS),growth (SF-295 CNS),growth (UACC-257 melanoma),growth (M14 melanoma)
Cc1cc(OCc2ccc(C(F)(F)F)cc2)c2c(c1)C(=O)C=C(NCCN1CCCC1)C2=O,84.5%,93%,80.9%,83.1%,43.9%,60.1%,87.6%,54.3%,58.5%,-77.4% (active),76.2%,-8.28% (active),-45.4% (active),74.7%,53.6%,69%,64.1%,-92.4% (active),-84.9% (active)
CCC(c1ccccc1)C(CC)c1ccc(O)c(O)c1 (centres undefined),89.5%,97.4%,96.1%,124%,107%,83.6%,85.2%,98.6%,98.9%,125%,100%,87%,114%,109%,106%,92.1%,106%,97.3%,96.9%
CC(=O)C1=C(O)C=C2Oc3c(C(=O)/C=C/c4cc(Cl)cc(Cl)c4)c(O)c(C)c(O)c3[C@]2(C)C1=O,-42% (active),-41.1% (active),-28.9% (active),-42.5% (active),-5.02% (active),-22% (active),-52.2% (active),-27.1% (active),-34.9% (active),-70.3% (active),-3.76% (active),-16.2% (active),-62.4% (active),-30.9% (active),-40.4% (active),-21.4% (active),-18.7% (active),-19.6% (active),-32.8% (active)
COc1ccc(-c2cnoc2-c2cc(OC)c3c(c2)OCCO3)cc1,16.7%,61.8%,45%,-8.55% (active),3.25% (active),31%,-39.1% (active),18.6%,8.21% (active),-58.4% (active),-9.77% (active),6.93% (active),62.8%,-23.8% (active),32.3%,19.9%,9.28% (active),69.7%,7.58% (active)
COc1ccc(C(=O)c2sc3nc(-c4ccccc4OC)ccc3c2N)cc1OC,63.2%,63%,87.2%,95.3%,51.7%,56.4%,50.3%,64.6%,64.1%,102%,70.1%,25.1%,90.6%,64%,55.8%,64.7%,47.9%,86.6%,50%
CC/C=C\C[C@H](F)C/C=C1/C(=O)C=C[C@@H]1C/C=C\CCCC(=O)OC,-12.6% (active),25.4%,45.5%,-25.8% (active),1.34% (active),68.9%,-26.8% (active),24.3%,5.15% (active),-28.1% (active),25.7%,-5.83% (active),-13.6% (active),3.26% (active),-45.5% (active),26%,4.48% (active),-0.592% (active),1.2% (active)
Cc1nc2nc(N)nc(N)c2nc1C,91.5%,94.6%,95.1%,88.6%,108%,87.3%,89.8%,102%,98.4%,117%,110%,100%,99.9%,94%,105%,98.5%,90.5%,96.2%,90.9%
CCCCCCCCCC(=O)Oc1ccc(/C(=C(/C)c2ccccc2)c2ccc(OCCN3CCCC3)cc2)cc1,26.8%,65.7%,32.8%,-1.82% (active),-7.47% (active),-19% (active),-26.3% (active),11.3%,-58.6% (active),-57.1% (active),55.9%,-12.4% (active),-62% (active),-5.4% (active),-32.4% (active),38.7%,-75.1% (active),-51.9% (active),-57.8% (active)
CC/C=C\C[C@H](O)C/C=C1/C(=O)C=C[C@@H]1C/C=C\CCCC(=O)NC(C)C,13.4%,-33.5% (active),39.9%,-16.8% (active),-4.43% (active),65.3%,-35.5% (active),2.59% (active),0.451% (active),-41.3% (active),27.2%,3.29% (active),-4.08% (active),19.9%,-64.8% (active),35.4%,6.21% (active),-4.26% (active),7.13% (active)
NC1=CC(=O)C(=O)c2ccccc21,72.7%,98.1%,102%,98.2%,106%,106%,80.6%,112%,92.8%,117%,102%,71%,45.7%,77.5%,100%,93.3%,80.7%,51.5%,68.1%
Cn1c(=O)c2[nH]c(C(O)C(O)C(O)C(O)CO)nc2n(C)c1=O (centres undefined),100%,95.1%,93.7%,96%,107%,109%,86.7%,88.7%,107%,103%,109%,95.1%,97%,101%,115%,106%,103%,93.6%,105%
CS(=O)CCCCCN=C=S (centres undefined),4.24% (active),-8.26% (active),1.21% (active),-7.49% (active),0.781% (active),19.5%,-25.4% (active),-0.774% (active),9.82% (active),-51.6% (active),9.76% (active),-0.259% (active),-11.5% (active),9.17% (active),-34.7% (active),8.94% (active),51%,-6.89% (active),8.73% (active)
COc1c(C2CC(=O)Nc3c2cnn3Cc2ccco2)cc2c(c1OC)OCO2 (centres undefined),29.9%,44.7%,55.4%,12.2%,2.88% (active),48.9%,-2.1% (active),27.6%,35.4%,-49.1% (active),5.85% (active),5.69% (active),55.7%,16%,-30% (active),34.1%,-20.6% (active),68.4%,9.85% (active)
Cc1ccc(S(=O)(=O)n2cc(-c3csc(-c4cn(C)c5ncccc45)n3)c3ccccc32)cc1,68.1%,77.6%,79.5%,51.8%,30.3%,35.8%,45.6%,41.5%,77.9%,43.6%,78.3%,26.7%,68.5%,42.6%,74.3%,74.1%,41.9%,70.8%,34.2%
Cc1ccccc1CCO,100%,93.7%,90.8%,89.1%,105%,104%,76.2%,85.4%,100%,92.7%,111%,114%,92.5%,110%,104%,101%,99.6%,89.4%,98.3%
COc1cc(/C=N/N(C)C)ccc1O,105%,91.5%,99.1%,91.4%,105%,-18.7% (active),87.7%,84.1%,109%,108%,110%,101%,105%,93.1%,105%,101%,104%,89.1%,108%
